Assay results published in PubChem BioAssay AID1159580 (chemical genetic matrix, 2015).
About 2,000 (36%) of roughly 5,500 compounds were called active. Roughly 18% stayed inconclusive and do not appear here. Cut-off read from the data, not from the text of the source: active = normalized growth mostly below about 0.91 (no sharp cut-off); inconclusive = no clear call, values can overlap the other calls; inactive = mostly above about 0.92. The list shows a part of the results.

Experiment: chemical genetic growth profiling, strain panel (AID 1159580);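 note: tested at 20 µM; growth read once vehicle control cultures reached saturation at 30 °C; 1 = growth at the plate median or of vehicle wells; lower values mean less growth of the strain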
Settings: growth OD
[1] = S. cerevisiae deletion strains, locus YDL101C, strain DUN1, active compounds read low
[2] = S. cerevisiae deletion strains, locus YHR030C, strain SLT2, active compounds read low
[3] = S. cerevisiae deletion strains, locus YAL013W, strain DEP1, active compounds read low
[4] = S. cerevisiae deletion strains, locus YBR229C, strain ROT2, active compounds read low
[5] = S. cerevisiae deletion strains, locus YDR150W, strain NUM1, active compounds read low
[6] = S. cerevisiae deletion strains, locus YEL061C, strain CIN8, active compounds read low
[7] = S. cerevisiae deletion strains, locus YGR078C, strain PAC10, active compounds read low
[8] = S. cerevisiae deletion strains, locus YHR087W, strain rtc3, active compounds read low
[9] = S. cerevisiae deletion strains, locus YJL187C, strain SWE1, active compounds read low
[10] = S. cerevisiae deletion strains, locus YJR043C, strain POL32, active compounds read low
[11] = S. cerevisiae deletion strains, locus YJR075W, strain HOC1, active compounds read low
[12] = S. cerevisiae deletion strains, locus YLR039C, strain RIC1, active compounds read low
[13] = S. cerevisiae deletion strains, locus YLR058C, strain SHM2 (second series), active compounds read low
[14] = S. cerevisiae deletion strains, locus YLR085C, strain ARP6, active compounds read low
[15] = S. cerevisiae deletion strains, locus YLR262C, strain YPT6, active compounds read low
[16] = S. cerevisiae deletion strains, locus YML094W, strain GIM5, active compounds read low
[17] = S. cerevisiae deletion strains, locus YMR219W, strain ESC1, active compounds read low
[18] = S. cerevisiae deletion strains, locus YMR263W, strain SAP30, active compounds read low
[19] = S. cerevisiae deletion strains, locus YNL153C, strain GIM3, active compounds read low
[20] = S. cerevisiae deletion strains, locus YNL298W, strain CLA4 (second series), active compounds read low
[21] = S. cerevisiae deletion strains, locus YNL322C, strain KRE1, active compounds read low
[22] = S. cerevisiae deletion strains, locus YNR030W, strain Alg12, active compounds read low
[23] = S. cerevisiae deletion strains, locus YPL055C, strain LGE1, active compounds read low
[24] = S. cerevisiae deletion strains, locus YPL241C, strain CIN2, active compounds read low
[25] = S. cerevisiae deletion strains, locus YPR135W, strain CTF4, active compounds read low

Measured: normalized growth

CC(Oc1ccc(Cl)cc1Cl)C(=O)NNC(=S)Nc1ccccc1 (centres undefined)
inactive: S. cerevisiae deletion strains, locus YAR019C, strain CDC15, active compounds read low 0.983 | S. cerevisiae deletion strains, locus YBL105C, strain PKC1, active compounds read low 0.978 | S. cerevisiae deletion strains, locus YBR135W, strain CKS1, active compounds read low 0.982 | S. cerevisiae deletion strains, locus YBR136W, strain MEC1, active compounds read low 0.98 | S. cerevisiae deletion strains, locus YBR160W, strain CDC28, active compounds read low 0.975 | S. cerevisiae deletion strains, locus YDL017W, strain CDC7, active compounds read low 0.986 | S. cerevisiae deletion strains, locus YDL028C, strain MPS1, active compounds read low 0.977 | [1] 0.973 | S. cerevisiae deletion strains, locus YDL108W, strain KIN28, active compounds read low 0.959 | S. cerevisiae deletion strains, locus YDL132W, strain cdc53, active compounds read low 0.968 | S. cerevisiae deletion strains, locus YDL214C, strain PRR2, active compounds read low 0.984 | S. cerevisiae deletion strains, locus YDR052C, strain DBF4, active compounds read low 0.991 | S. cerevisiae deletion strains, locus YDR054C, strain cdc34, active compounds read low 0.982 | S. cerevisiae deletion strains, locus YDR226W, strain ADK1, active compounds read low 0.981 | S. cerevisiae deletion strains, locus YDR477W, strain SNF1, active compounds read low 0.994 | S. cerevisiae deletion strains, locus YER123W, strain YCK3, active compounds read low 0.983 | S. cerevisiae deletion strains, locus YER133W, strain GLC7, active compounds read low 0.966 | S. cerevisiae deletion strains, locus YFL009W, strain cdc4, active compounds read low 0.976 | S. cerevisiae deletion strains, locus YFL029C, strain CAK1, active compounds read low 0.981 | S. cerevisiae deletion strains, locus YFR003C, strain YPI1, active compounds read low 0.981 | S. cerevisiae deletion strains, locus YFR019W, strain FAB1, active compounds read low 0.964 | S. cerevisiae deletion strains, locus YFR028C, strain CDC14, active compounds read low 0.974 | S. cerevisiae deletion strains, locus YGR040W, strain KSS1, active compounds read low 0.965 | S. cerevisiae deletion strains, locus YGR052W, strain FMP48, active compounds read low 0.982 | S. cerevisiae deletion strains, locus YGR092W, strain DBF2, active compounds read low 0.905 | [2] 0.974 | S. cerevisiae deletion strains, locus YHR079C, strain IRE1, active compounds read low 1.01 | S. cerevisiae deletion strains, locus YHR082C, strain KSP1, active compounds read low 1.03 | S. cerevisiae deletion strains, locus YHR205W, strain SCH9, active compounds read low 0.906 | S. cerevisiae deletion strains, locus YIL147C, strain SLN1, active compounds read low 0.97 | S. cerevisiae deletion strains, locus YJL095W, strain BCK1, active compounds read low 0.927 | S. cerevisiae deletion strains, locus YJL128C, strain PBS2, active compounds read low 0.943 | S. cerevisiae deletion strains, locus YJL157C, strain FAR1, active compounds read low 0.973 | S. cerevisiae deletion strains, locus YJR016C, strain ILV3, active compounds read low 0.971 | S. cerevisiae deletion strains, locus YJR066W, strain TOR1 (second series), active compounds read low 0.94 | S. cerevisiae deletion strains, locus YJR066W, strain TOR1, active compounds read low 1.01 | S. cerevisiae deletion strains, locus YKL048C, strain ELM1, active compounds read low 0.974 | S. cerevisiae deletion strains, locus YKL067W, strain YNK1, active compounds read low 0.966 | S. cerevisiae deletion strains, locus YKL101W, strain HSL1, active compounds read low 0.957 | S. cerevisiae deletion strains, locus YKL193C, strain SDS22, active compounds read low 0.977 | S. cerevisiae deletion strains, locus YKL203C, strain TOR2, active compounds read low 1.02 | S. cerevisiae deletion strains, locus YLR113W, strain HOG1, active compounds read low 0.981 | S. cerevisiae deletion strains, locus YLR133W, strain CKI1, active compounds read low 0.959 | S. cerevisiae deletion strains, locus YLR403W, strain SFP1, active compounds read low 0.908 | S. cerevisiae deletion strains, locus YML070W, strain DAK1, active compounds read low 0.98 | S. cerevisiae deletion strains, locus YMR001C, strain CDC5, active compounds read low 0.981 | S. cerevisiae deletion strains, locus YMR205C, strain PFK2 (second series), active compounds read low 0.968 | S. cerevisiae deletion strains, locus YMR277W, strain FCP1, active compounds read low 0.98 | S. cerevisiae deletion strains, locus YNL006W, strain LST8, active compounds read low 0.976 | S. cerevisiae deletion strains, locus YNL020C, strain ARK1, active compounds read low 0.954 | S. cerevisiae deletion strains, locus YNL161W, strain CBK1, active compounds read low 0.984 | S. cerevisiae deletion strains, locus YNL183C, strain NPR1, active compounds read low 1.01 | S. cerevisiae deletion strains, locus YNL207W, strain RIO2, active compounds read low 0.958 | S. cerevisiae deletion strains, locus YNL222W, strain SSU72, active compounds read low 0.973 | S. cerevisiae deletion strains, locus YNL307C, strain MCK1 (second series), active compounds read low 0.873 | S. cerevisiae deletion strains, locus YOL078W, strain AVO1, active compounds read low 0.972 | S. cerevisiae deletion strains, locus YOL136C, strain PFK27, active compounds read low 0.938 | S. cerevisiae deletion strains, locus YOR061W, strain CKA2, active compounds read low 0.968 | S. cerevisiae deletion strains, locus YOR119C, strain RIO1, active compounds read low 1.03 | S. cerevisiae deletion strains, locus YOR231W, strain MKK1, active compounds read low 0.993 | S. cerevisiae deletion strains, locus YOR329C, strain SCD5, active compounds read low 0.982 | S. cerevisiae deletion strains, locus YPL031C, strain PHO85, active compounds read low 0.995 | S. cerevisiae deletion strains, locus YPL153C, strain RAD53, active compounds read low 0.993 | S. cerevisiae deletion strains, locus YPL204W, strain HRR25, active compounds read low 0.944 | S. cerevisiae deletion strains, locus YPL209C, strain IPL1, active compounds read low 0.98 | S. cerevisiae deletion strains, locus YPL256C, strain CLN2, active compounds read low 1.12 | S. cerevisiae deletion strains, locus YPR025C, strain CCL1, active compounds read low 0.978 | S. cerevisiae deletion strains, locus YPR106W, strain ISR1, active compounds read low 0.977 | S. cerevisiae deletion strains, locus YPR111W, strain DBF20, active compounds read low 0.961 | S. cerevisiae deletion strains, strain NNK1, active compounds read low 0.973 | S. cerevisiae deletion strains, strain TSCII, active compounds read low 0.983

CCN(C(=S)Nc1ccc(OC)cc1)c1ccccc1
inactive: [3] 1 | [4] 1.02 | [1] 1.01 | S. cerevisiae deletion strains, locus YDL134C, strain PPH21, active compounds read low 1.01 | [5] 0.917 | [6] 1 | [7] 0.989 | [2] 1.12 | [8] 1.01 | [9] 1.01 | [10] 1.01 | [11] 1 | S. cerevisiae deletion strains, locus YKL190W, strain CNB1, active compounds read low 1.02 | [12] 0.921 | [13] 1.03 | [14] 0.976 | [15] 0.985 | [16] 1 | [17] 1.02 | [18] 1.01 | [19] 0.988 | [20] 0.99 | [21] 1.02 | [22] 0.992 | [23] 0.89 | [24] 0.999 | [25] 0.884

COc1cccc(NC(=S)NCc2ccco2)c1
inactive: [3] 0.979 | [4] 0.99 | [1] 1.03 | [5] 1.04 | [6] 0.979 | [7] 1.01 | [2] 0.88 | [8] 0.977 | [9] 0.984 | [10] 1.01 | [11] 1 | [12] 0.976 | [13] 0.984 | [14] 0.884 | [15] 0.97 | [16] 0.963 | [17] 0.992 | [18] 1.04 | [19] 1 | [20] 1.01 | [21] 0.994 | [22] 0.986 | [23] 0.976 | [24] 0.97 | [25] 0.956 | S. cerevisiae strains, strain wild type, active compounds read low 0.996
